Measurements taken from PubChem BioAssay (Tox21).
Records with an inconclusive call do not appear. Active and inactive are the calls of the source. Unless noted, the call rests on the fitted dose curve; in most records, active means well fitted curve in the direction sought with a large enough effect in the repeat runs; inconclusive means weak or mixed curves; inactive means no such curve, though single readings can be large; an effect the other way counts as inactive or inconclusive.

Legend:
[1] = biological target: Retinoic acid receptor RXR-alpha (Homo sapiens) (UniProt P19793); assay: qHTS assay to identify small molecule agonists of the RXR signaling pathway (AID 1159527; calls by dose curve; further: nearly all actives have a fitted effect of over 35% in size)
Procedure, shortened: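 Compounds in DMSO were added to RXR-alpha-UAS-bla HEK 293T cells kept in 2% charcoal-stripped serum, and incubated 16 hr at 37 C with 5% CO2. Reporter signal came from a 2 hr B/G FRET substrate step.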

[2] = qHTS assay to identify small molecule agonists of the RXR signaling pathway - cell viability counter screen (AID 1159529);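 further: HEK 293T cells carrying an RXR-alpha UAS beta-lactamase reporter; series mostly up to about 77 µM; nearly all actives have a fitted effect of over 50% in size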
Procedure, shortened: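 Counter screen: CellTiter-Glo luminescence. Cells: RXR-alpha-UAS-bla HEK 293T. Medium: 2% charcoal-stripped FBS. Treatment: 16 h, 37 C. Reagent incubation: 30 min, RT.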

[3] = qHTS assay to identify small molecule antagonists of the retinoid acid receptor (RAR) signaling pathway - cell viability counter screen (AID 1159551); further: nearly all actives have a fitted effect of over 35% in size
Procedure, shortened: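 Retinol-stimulated (1 uM final) C3RL4 cells, compound 6 h, 37 C; readout CellTiter-Glo luminescence (ATP) after 30 min RT incubation.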

[4] = qHTS assay to identify small molecule antagonists of the retinoic acid receptor (RAR) signaling pathway (AID 1159552; further: nearly all actives have a fitted effect of over 50% in size)
Procedure, shortened: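 Antagonism of retinol-induced RARE reporter activity was measured in C3RL4 cells. Exposure to compounds and 1 uM final retinol lasted 6 hr at 37 C, with luminescence as endpoint.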

[5] = qHTS assay to identify small molecule agonists of the retinoic acid receptor (RAR) signaling pathway (AID 1159553)
Procedure, shortened: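 Reporter readout comes from luciferase under RARE control in C3RL4 cells; compound exposure lasts 6 hr at 37 C in 5% CO2, and luminescence is recorded following a 30 min room-temperature incubation with reagent.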

[6] = qHTS assay to identify small molecule antagonists of the estrogen related receptor (ERR) signaling pathway - cell viability counter screen (AID 1224818); further: series mostly up to about 46 µM
Procedure, shortened: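 After a 6 h pre-incubation, ERR cells were dosed by pin tool with compounds, positive/negative controls or DMSO alone. Following 17.5 h at 37 C and 30 min with CellTiter-Fluor, fluorescence was recorded.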

[7] = qHTS assay to identify small molecule antagonists of the estrogen related receptor signaling pathway with the pleiotropic PPARgamma coactivator (PGC) cell viability counter screen (AID 1224822; further: series mostly up to about 46 µM)
Procedure, shortened: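 PGC/ERR cells were plated at 2,000 per well and allowed 6 h to settle before compound addition. Following 17.5 h at 37 C, CellTiter-Fluor reagent was added and fluorescence was read 30 min later.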

[8] = qHTS assay to identify small molecule antagonists of the estrogen related receptor (ERR) signaling pathway from Tox21 library - cell viability counter screen (AID 1224834); further: nearly all actives have a fitted effect of over 30% in size
Procedure, shortened: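 After 17.5 h of compound exposure at 37 C, ERR cells are incubated with CellTiter-Fluor for 30 min and fluorescence intensity serves as the viability measure.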

[9] = biological target: Luciferin 4-monooxygenase (Photinus pyralis) (UniProt P08659); assay: qHTS assay to identify small molecule inhibitors of firefly luciferase (AID 1224835); further: series mostly up to about 120 µM; nearly all actives have a fitted effect of over 25% in size
Procedure, shortened: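 Quantitative HTS format; KM concentrations of both substrates. Purified P. pyralis FLuc activity quantified from luminescence images.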

[10] = qHTS assay to identify small molecule agonists of the constitutive androstane receptor (CAR) signaling pathway - cell viability counter screen (AID 1224836); further: series mostly up to about 92 µM; nearly all actives have a fitted effect of over 45% in size
Procedure, shortened: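 Double-stable HepG2 hepatoma cells (hCAR plus CYP2B6-2.2kb) are treated for 23 h at 37 C with test compounds in 15-point concentration series. PK11195 at 0.75 uM final is co-added. Cell viability is quantified by CellTiter-Fluor.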

[11] = qHTS assay to identify small molecule antagonists of the constitutive androstane receptor (CAR) signaling pathway - cell viability counter screen (AID 1224837); further: series mostly up to about 92 µM; nearly all actives have a fitted effect of over 45% in size
Procedure, shortened: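 Counter screen run in HepG2-CYP2B6-hCAR cells: 4 hr settle, compound titration (15 concentrations) with 50 nM CITCO, 23 hr at 37 C/5% CO2, CellTiter-Fluor fluorescence.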

[12] = qHTS assay to identify small molecule antagonists of the estrogen related receptor signaling pathway with the pleiotropic PPARgamma coactivator (PGC) from Tox21 10K library - cell viability counter screen (AID 1224840; active means well fitted cell-killing curve with a large enough effect in the repeat runs, not every such curve was filed as active; further: nearly all actives have a fitted effect of over 40% in size)
Procedure, shortened: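 Following seeding of 2,000 PGC/ERR cells/well and 6 hours' incubation, test compounds were delivered in DMSO. The plates then sat 17.5 hours at 37 C before a fluorogenic live-cell protease reagent (CellTiter-Fluor) was read after 30 min.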

[13] = biological target: Nuclear receptor subfamily 1 group I member 3 (Homo sapiens) (UniProt Q14994); assay: qHTS assay to identify small molecule antagonists of the constitutive androstane receptor (CAR) signaling pathway (AID 1224838);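 further: HepG2 cells stably expressing hCAR with CYP2B6 luciferase reporter stimulated by CITCO; nearly all actives have a fitted effect of over 40% in size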
Procedure, shortened: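 Cell line: HepG2 double-stable for hCAR and CYP2B6-2.2kb reporter. Agonist: CITCO, 50 nM final. Compounds: 15 concentrations, 24 h, 37 C. Detection: ONE-Glo luminescence.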

[14] = biological target: Nuclear receptor subfamily 1 group I member 3 (Homo sapiens) (UniProt Q14994); assay: qHTS assay to identify small molecule agonists of the constitutive androstane receptor (CAR) signaling pathway (AID 1224839);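 further: HepG2 cells stably carrying human CAR and a CYP2B6 luciferase reporter; series mostly up to about 92 µM; nearly all actives have a fitted effect of over 15% in size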
Procedure, shortened: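 Readout: firefly luciferase luminescence via ONE-Glo. System: HepG2 double-stable for hCAR and CYP2B6-2.2kb. Conditions: 15-point compound titration, PK11195 at 0.75 uM final, 24 h incubation.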

[15] = qHTS assay to identify small molecule antagonists of the estrogen related receptor (ERR) signaling pathway (AID 1224819;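 further: luminescence from an ERR-driven luciferase reporter measured with One-Glo reagent; series mostly up to about 46 µM; nearly all actives have a fitted effect of over 50% in size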)
Procedure, shortened: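 Luminescence readout (One-Glo, 30 min, RT) of ERR cell line after 18 h compound exposure at 37 C; cells seeded 2,000/well, pre-incubated 6 h, compounds pinned from DMSO stocks.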

[16] = qHTS assay to identify small molecule agonists of the estrogen related receptor (ERR) signaling pathway (AID 1224820)
Procedure, shortened: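 Quantitative HTS of the LOPAC library used NTP ERR reporter cells treated 18 h at 37 C. Signal is luminescence after One-Glo addition and a 30 min room-temperature incubation.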

[17] = test system: estrogen-related receptor alpha (ERRalpha) with PGC-1alpha coactivator, human; assay: qHTS assay to identify small molecule antagonists of the estrogen related receptor signaling pathway with the pleiotropic PPARgamma coactivator (PGC) (AID 1224821; calls by dose curve;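 further: series mostly up to about 46 µM; lower luminescence signal means antagonism of PGC/ERR signalling; nearly all actives have a fitted effect of over 50% in size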)
Procedure, shortened: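 Quantitative HTS for antagonism: PGC/ERR cells received compounds after 6 h attachment and were incubated 18 h at 37 C, with luminescence (One-Glo) as the endpoint.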

[18] = qHTS assay to identify small molecule agonists of the estrogen related receptor signaling pathway with the pleiotropic PPARgamma coactivator (PGC) (AID 1224823)
Procedure, shortened: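 Cell-based luciferase assay in the NTP-supplied PGC/ERR line, 2,000 cells/well; 18 h compound exposure at 37 C, luminescence after One-Glo.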

[19] = qHTS assay to identify small molecule antagonists of the estrogen related receptor signaling pathway with the pleiotropic PPARgamma coactivator (PGC) from Tox21 10K library (AID 1224841; call rule not given here)
Procedure, shortened: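 qHTS antagonist format: PGC/ERR cells, 2k/well, compound in DMSO by pin transfer after 6 h attachment, 18 h treatment at 37 C, One-Glo luminescence read at 30 min.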

[20] = qHTS assay to identify small molecule agonists of the estrogen related receptor signaling pathway with the pleiotropic PPARgamma coactivator (PGC) from Tox21 10K library (AID 1224842); further: nearly all actives have a fitted effect of over 15% in size
Procedure, shortened: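 PGC/ERR reporter cells (NTP line) were seeded 2,000 per well, rested 6 h at 37 C/5% CO2, then pin-dosed with compounds in DMSO for 18 h at 37 C; luciferase read by One-Glo luminescence after 30 min at room temperature.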
On the % scale 0 is the no-effect control and ±100 the full control effect.

Sequence of Nuclear receptor subfamily 1 group I member 3 (Homo sapiens) (Q14994 whole entry, looked up): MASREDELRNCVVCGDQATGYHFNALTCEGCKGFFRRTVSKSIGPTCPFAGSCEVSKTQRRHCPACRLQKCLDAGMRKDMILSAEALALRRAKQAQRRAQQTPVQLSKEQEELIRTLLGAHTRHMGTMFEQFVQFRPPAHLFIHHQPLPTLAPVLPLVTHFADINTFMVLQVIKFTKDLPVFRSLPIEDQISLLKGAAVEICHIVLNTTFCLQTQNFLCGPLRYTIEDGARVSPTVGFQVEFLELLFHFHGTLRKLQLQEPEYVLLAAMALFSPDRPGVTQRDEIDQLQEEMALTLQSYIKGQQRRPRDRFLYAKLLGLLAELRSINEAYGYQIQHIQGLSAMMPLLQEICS
Sequence of Retinoic acid receptor RXR-alpha (Homo sapiens) (P19793 whole entry, looked up): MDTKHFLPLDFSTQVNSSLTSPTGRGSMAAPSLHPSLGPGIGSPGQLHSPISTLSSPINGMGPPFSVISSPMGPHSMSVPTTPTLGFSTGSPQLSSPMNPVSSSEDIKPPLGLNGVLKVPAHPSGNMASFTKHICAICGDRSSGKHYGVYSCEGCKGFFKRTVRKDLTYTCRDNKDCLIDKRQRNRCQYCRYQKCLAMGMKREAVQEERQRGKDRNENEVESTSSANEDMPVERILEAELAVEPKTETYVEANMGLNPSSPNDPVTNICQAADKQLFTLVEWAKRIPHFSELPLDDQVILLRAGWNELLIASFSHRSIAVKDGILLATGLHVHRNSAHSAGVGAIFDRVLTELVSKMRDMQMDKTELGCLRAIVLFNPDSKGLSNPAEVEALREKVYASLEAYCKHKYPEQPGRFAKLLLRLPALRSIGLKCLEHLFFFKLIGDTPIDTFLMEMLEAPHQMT
Sequence of Luciferin 4-monooxygenase (Photinus pyralis) (P08659 whole entry, looked up): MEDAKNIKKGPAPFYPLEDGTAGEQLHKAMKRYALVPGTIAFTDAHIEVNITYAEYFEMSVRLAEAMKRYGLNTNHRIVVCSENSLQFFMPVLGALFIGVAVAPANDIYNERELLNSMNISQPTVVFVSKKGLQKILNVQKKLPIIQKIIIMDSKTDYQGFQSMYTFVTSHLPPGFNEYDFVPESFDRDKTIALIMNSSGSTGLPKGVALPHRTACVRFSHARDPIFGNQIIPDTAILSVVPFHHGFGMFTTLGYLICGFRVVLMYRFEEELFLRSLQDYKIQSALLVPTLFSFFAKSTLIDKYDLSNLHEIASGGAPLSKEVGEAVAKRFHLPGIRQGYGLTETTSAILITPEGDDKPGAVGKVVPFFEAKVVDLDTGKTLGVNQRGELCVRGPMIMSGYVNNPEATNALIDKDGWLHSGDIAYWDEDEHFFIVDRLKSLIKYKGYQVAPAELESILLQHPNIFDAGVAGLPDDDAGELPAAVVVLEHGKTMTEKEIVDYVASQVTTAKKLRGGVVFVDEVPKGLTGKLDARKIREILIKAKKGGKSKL

Cc1nnc(SCC2=C(C(=O)O)N3C(=O)[C@@H](NC(=O)Cn4cnnn4)[C@H]3SC2)s1
inactive: Potency [1] | Potency [2] | outcome [3] | Potency [4] | Potency [5] | outcome [6] | outcome [7] | Potency [8] | Potency [9] | Potency [10] | Potency [11] | Potency [12]

CC(=O)O[C@H]1CC[C@@]2(C)C(=CC[C@@H]3[C@@H]2CC[C@]2(C)C(C(C)=O)=CC[C@@H]32)C1
inactive: Potency [1] | Potency [2] | outcome [3] | Potency [4] | Potency [5] | Potency [8] | Potency [9] | Potency [10] | Potency [11] | Potency [13] | Potency [14] | Potency [12]

COc1ccccc1N1CCN(CCCNc2cc(=O)n(C)c(=O)n2C)CC1
inactive: Potency [1] | Potency [2] | outcome [3] | Potency [4] | Potency [5] | outcome [6] | outcome [15] | outcome [16] | outcome [17] | outcome [7] | outcome [18] | Potency [8] | Potency [9] | Potency [10] | Potency [11] | Potency [13] | Potency [14] | Potency [12] | Potency [19] | Potency [20]

Cc1ccsc1C(=CCCN1CCC[C@@H](C(=O)O)C1)c1sccc1C
inactive: Potency [1] | Potency [2] | outcome [3] | Potency [4] | Potency [5] | Potency [8] | Potency [9] | Potency [10] | Potency [11] | Potency [13] | Potency [14] | Potency [12]

O=C(O)[C@@H]1CSCN1
inactive: Potency [1] | Potency [2] | outcome [3] | Potency [4] | Potency [5] | Potency [8] | Potency [9] | Potency [10] | Potency [11] | Potency [13] | Potency [14] | Potency [12]

CCCCNCCCC
inactive: Potency [1] | Potency [2] | outcome [3] | Potency [4] | Potency [5] | Potency [8] | Potency [9] | Potency [10] | Potency [11] | Potency [13] | Potency [14] | Potency [12] | Potency [19] | Potency [20]

CCN(O)CC
inactive: Potency [1] | Potency [2] | outcome [3] | Potency [4] | Potency [5] | Potency [8] | Potency [9] | Potency [10] | Potency [11] | Potency [13] | Potency [14] | Potency [12]

OCCN(CCO)CCN(CCO)CCO
inactive: Potency [1] | Potency [2] | outcome [3] | Potency [4] | Potency [5] | Potency [8] | Potency [9] | Potency [10] | Potency [11] | Potency [13] | Potency [14] | Potency [12] | Potency [19] | Potency [20]

CN1CCN(N)CC1
inactive: Potency [1] | Potency [2] | outcome [3] | Potency [4] | Potency [5] | Potency [8] | Potency [9] | Potency [10] | Potency [11] | Potency [13] | Potency [14] | Potency [12]

O=C(O)CN(CCN(CC(=O)O)CC(=O)O)CCN(CC(=O)O)CC(=O)O
inactive: activation [1] 6.5% [at 15.8 µM] | activity change, negative = cytotoxicity [2] 2.65% [at 15.8 µM] | activity change, negative = cytotoxicity [3] 4.77% [at 19 µM] | activity, negative = inhibition [4] -10.7% [at 19 µM] | Potency [5] | outcome [6] | outcome [15] | outcome [16] | outcome [17] | outcome [7] | outcome [18] | viability change, negative = cytotoxic [8] 4.74% [at 19 µM] | activity change, negative = inhibition [9] 2.77% [at 23.6 µM] | viability change, negative = cytotoxic [10] -25% [at 19 µM] | activity change, negative = cytotoxicity [11] -28.8% [at 19 µM] | activation [14] -1.04% [at 19 µM] | viability change, negative = cytotoxic [12] 0.226% [at 19 µM] | activity, negative = inhibition [19] 0.933% [at 19 µM] | activation [20] 0.186% [at 19 µM]

c1ccc(CN(CC2=NCCN2)c2ccccc2)cc1
inactive: Potency [1] | Potency [2] | outcome [3] | Potency [4] | Potency [5] | Potency [8] | Potency [9] | Potency [10] | Potency [11] | Potency [13] | Potency [14] | Potency [12] | Potency [19] | Potency [20]

CC/C=C\CCOC(=O)CCCCC
inactive: Potency [1] | Potency [2] | outcome [3] | Potency [4] | Potency [5] | Potency [8] | Potency [9] | Potency [10] | Potency [11] | Potency [13] | Potency [14] | Potency [12] | Potency [19] | Potency [20]

FC(F)(F)c1ccccc1
inactive: Potency [1] | Potency [2] | outcome [3] | Potency [4] | Potency [5] | Potency [8] | Potency [9] | Potency [10] | Potency [11] | Potency [13] | Potency [14] | Potency [12] | Potency [19] | Potency [20]

CCCCNc1cc(C(=O)O)cc(S(N)(=O)=O)c1Oc1ccccc1
inactive: Potency [1] | Potency [2] | outcome [3] | Potency [4] | Potency [5] | outcome [6] | outcome [7] | Potency [8] | Potency [9] | Potency [10] | Potency [11] | Potency [12]

CCCCN1C[C@H](O)[C@@H](O)[C@H](O)[C@H]1CO
inactive: Potency [1] | Potency [2] | outcome [3] | Potency [4] | Potency [5] | Potency [8] | Potency [9] | Potency [10] | Potency [11] | Potency [13] | Potency [14] | Potency [12]

CO[C@@]1(NC(=O)CSCC#N)C(=O)N2C(C(=O)O)=C(CSc3nnnn3C)CS[C@@H]21
inactive: Potency [1] | Potency [2] | outcome [3] | Potency [4] | Potency [5] | outcome [6] | outcome [7] | Potency [8] | Potency [9] | Potency [10] | Potency [11] | Potency [13] | Potency [14] | Potency [12]

CCN(CC)C(=O)N(CC)CC
inactive: Potency [1] | Potency [2] | outcome [3] | Potency [4] | Potency [5] | Potency [8] | Potency [9] | Potency [10] | Potency [11] | Potency [13] | Potency [14] | Potency [12]

O=C1N(c2ccccc2)c2ccccc2C1(Cc1ccncc1)Cc1ccncc1
inactive: Potency [1] | Potency [2] | outcome [3] | Potency [4] | Potency [5] | outcome [6] | outcome [15] | outcome [16] | outcome [7] | outcome [18] | Potency [10] | Potency [11] | Potency [13] | Potency [14] | Potency [12] | Potency [19] | Potency [20]
